Test results reported in PubChem BioAssay AID504842 (National Center for Advancing Translational Sciences (NCATS), 2011).
Among all 330,000 compounds or so, about 100 (0.03%) were called active. Entries that show only a call come without a potency. Another 1% or so got no clear call; they are omitted. Only a selection was taken, and actives are over-represented in it overall. Values without a mark were called inactive. Calls come from the whole dose curve; as a rule, active = well fitted inhibition curve with a large enough effect; inconclusive = small, poorly fitted or top-dose-only effect; inactive = flat fitted curve, though single readings scatter.
Note: nearly all actives have a fitted effect of over 80% in size.
Potency is the fitted concentration of half-maximal effect.
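Throughout, for potency: enzyme at 25 nM with ATP substrate at 10 µM during the reaction.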

Each compound was assayed on Chaperonin Mm-Cpn (Methanococcus maripaludis) (assay: Inhibitors of TCP-1 ring complex (TRiC) of Methanococcus maripaludis (MmCpn): qHTS). Conditions: purified Mm-Cpn ATPase, ADP Transcreener TR-FRET; series mostly up to 76.9 µM.
From the text: The eukaryotic chaperonin TRiC (for TCP-1 ring complex) is an essential and conserved chaperone required for the folding and activation of 10-15% of the proteins encoded by the human genome. […] The TRiC complex consist of two stacked 7-9 membered rings, each containing a central cavity. Substrates are folded within the cavity in an ATP-dependent manner. TRiC is a complex of eight different, essential proteins. As each of the genes encoding the eight subunits is essential for cell viability and no protocol has been developed to over-express this enzyme to high levels. That is why several groups studying the TRiC chaperonin have turned to the archaeal homolog of TRiC, Methanococcus maripaludis (Mm-CPN), and have used this enzyme as a model system for the study of the type II chaperonin family. Small molecule inhibitors of the Mm-CPN enzyme would be extremely useful to study the mechanism of chaperonin activity. Importantly, TRiC and Mm-CPN both require ATP hydrolysis for function. Furthermore, the ATP binding sites are highly conserved among these type II chaperonins. This provides us with an easy, well tested and straightforward assay to identify inhibitors of chaperonin activity. The Mm-CPN assay was developed in 1536-well plate format using the HTRF Transcreener ADP assay kit (Cisbio, Bedford, MA). This assay applied the time resolved fluorescence resonance energy transfer (TR-FRET) principle. ATP in the presence of Mm-CPN is converted to ADP + Pi. An antibody labeled with Eu3+-Cryptate specific and bound to ADP labeled with […] (d2) competes with the unlabeled ADP generated by Mm-CPN. The resulting TR-FRET signal is inversely proportional to the concentration of ADP in the sample. In this assay a reduction in TR-FRET signal is observed with ATP turnover. NIH Chemical Genomics Center [NCGC] NIH Molecular Libraries Probe Centers Network [MLPCN] MLPCN Grant: DA030554-01A1 Assay Submitter (PI): Judith Frydman, Stanford University
Purified Mm-CPN was supplied by the laboratory of Dr. Judith Frydman. Protein samples were stored at -80C as single use aliquots. Protein was thawed in ambient temperature water bath and placed on ice once thawed. Buffer was prepared fresh day of screen. The buffer composition below was used to prepare the working solution of the Mm-CPN protein and ATP substrate. The buffer is comprised of 30 mM TRIS pH 7.4, 100mM KCl, 5mM MgCl2, and 1mM DTT. A final concentration of 25nM Mm-CPN and 10uM ATP per well were used in the screen. Instructions according to the manufacturer were followed for the ADP Transcreener kit. Used 1536 well Greiner white, medium binding (MB), solid bottom plates. Plates were read on the PerkinElmer EnVision plate reader using Excitation = 320 nm and Emission = […], 665 nm. Protocol- 1.Dispense 1.5ul per well of working [Mm-CPN] = 50nM (or 75 ng / well) 2.Spin plate at 1000 rpm for 30 seconds 3.23nl of compound transferred per well 4.Incubate at 37degC for 10 minutes 5.Dispense 1.5ul per well of working [ATP] = 20uM 6.Incubate at 37degC for 30 minutes 7.Dispense 3ul per well of Anti-ADP Cryptate / ADP-d2 mix (prepared as instructed by Cisbio) 8.Incubate at ambient for 30 minutes 9.Read using EnVision
For `O=S1(=O)C=C(SCCN2CCCC2)c2ccccc21`, the Potency was “inactive”.
`COc1ccccc1NC(=O)c1cc(N2C(=O)C3C4CCC(C4)C3C2=O)ccc1Cl` (stereo not drawn) was tested, and the Potency was “inactive”.
`Cc1nc(NC2=NC(C(=O)Nc3ccc(Cl)cc3)CC(=O)N2)nc2ccccc12` (stereo not drawn) was tested, and the Potency was “inactive”.
`CC(=O)c1cn(CCCCCCCCCCn2cc(C(C)=O)c(=O)[nH]c2=O)c(=O)[nH]c1=O` was tested, and the Potency was “inactive”.
With `CC(NC(=O)COC(=O)c1ccc(Cl)cc1O)c1ccc(F)cc1` (stereo not drawn) the Potency was “inactive”.
With `CC(OC(=O)Cc1ccc(F)cc1)C(=O)N1CCc2ccccc21` (stereo not drawn) the Potency was “inactive”.
`Nc1ccc(Cl)c(S(=O)(=O)Nc2ccccc2Cl)c1` was tested, and the Potency was “inactive”.
With `CCOC(=O)c1cc(-c2ccc(Cl)s2)nc2c1c(C)nn2C` the Potency was “inactive”.
`CC(=O)Nc1ccc(Nc2ncnc3c2nnn3Cc2ccccc2Cl)cc1` was tested, and the Potency was “inactive”.
In the case of `c1ccc(-c2nnc3n2NC(c2ccc4c(c2)OCO4)S3)cc1` (stereo not drawn), the Potency is reported as “inactive”.
Compound `COc1ccc2c3c(c(=O)oc2c1)C1O[C@](CCCCN2C(=O)c4ccccc4C2=O)(Cc2c1ccc1ccccc21)O3` has an activity, negative = inhibition of 1.5% [at 15.4 µM].
In the case of `CCN(CC(=O)Nc1cc(Cl)ccc1C)C(=O)CSCc1ccccc1`, the Potency is reported as “inactive”.
With `C=CCN1C(=O)c2ccc(C(=O)N3CCC(C(=O)OCC)CC3)cc2C1=O` the Potency was “inactive”.
With `CC(c1ccccc1)n1c(NCCCn2ccnc2)nc2c1c(=O)[nH]c(=O)n2C` (stereo not drawn) the Potency was “inactive”.
With `CCC1SC(CC)C(=O)N(CC(=O)NC2CCCCC2)C1=O` (stereo not drawn) the Potency was “inactive”.
`O=S1(=O)CCC(NC(=S)SCc2ccccc2Br)C1` (stereo not drawn) was tested, and the Potency was “inactive”.
With `COc1cccc(NS(=O)(=O)c2ccc(-c3coc(C)n3)cc2)c1` the Potency was “inactive”.
For `CC(C)CN(C(=O)c1ccc2c(c1)OCO2)C1CCS(=O)(=O)C1` (stereo not drawn), the Potency was “inactive”.
With `O=C(Nc1ccncc1)c1cc(-c2ccccn2)nc2ccc(Br)cc12` the Potency was 44.7 µM (active).
With `CC(=O)c1nn(-c2cccc(C(F)(F)F)c2)c(=O)[nH]c1=O` the Potency was “inactive”.
In the case of `CC(=O)NS(=O)(=O)c1ccc(NC(=O)/C=C/c2ccccc2Cl)cc1`, the Potency is reported as “inactive”.
With `O=C(CCNC(=O)c1ccc([N+](=O)[O-])cc1)NC1CCCCC1` the Potency was “inactive”.
For `Cc1ccc2nc(SCc3nnc(-c4ccccc4[N+](=O)[O-])o3)c(C#N)cc2c1`, the Potency was “inactive”.
In the case of `Cc1cccc(N(Cc2ccccc2)C(=O)c2ccccc2F)c1`, the Potency is reported as “inactive”.
With `COC(=O)C1CCN(C(=O)NC2CC(=O)N(c3ccc4c(c3)OCCO4)C2)CC1` (stereo not drawn) the Potency was “inactive”.
`Cc1ccccc1NC(=O)CCNS(=O)(=O)c1ccc2[nH]c(=O)oc2c1` was tested, and the Potency was “inactive”.
With `CN(C(=O)CSc1nnc(C2CC2)n1C)C1CCCc2ccccc21` (stereo not drawn) the Potency was “inactive”.
In the case of `CCCOC1CCCN(Cc2cn(C)nc2-c2ccccc2F)C1` (stereo not drawn), the Potency is reported as “inactive”.
`CCCCOP(=O)(c1ccc(N(C)C)cc1)C(O)c1cc(OC)ccc1OC` (stereo not drawn) was tested, and the Potency was “inactive”.
For `CCc1nnc(NC(=O)C2CCN(C(=O)c3ccccc3C)CC2)s1`, the Potency was “inactive”.
In the case of `Cc1nc(COc2cccc(Cl)c2)sc1C(=O)/C=C/N(C)C`, the Potency is reported as “inactive”.
For `CCOC(=O)NC(=O)C(=CNc1cccc(OC)c1)C(=O)NC(=O)OCC`, the Potency was “inactive”.
In the case of `O=C(CNCc1ccc(Cl)cc1)Nc1cccc(C(=O)O)c1`, the Potency is reported as “inactive”.
`O=C(CN1CCN(C2CCS(=O)(=O)C2)CC1)N1N=C(c2ccc(Cl)cc2)CC1c1ccco1` (stereo not drawn) was tested, and the Potency was “inactive”.
In the case of `O=C(NCc1ccccc1CN1CCCC1)C1CCN(S(=O)(=O)c2ccc(Cl)cc2)CC1`, the Potency is reported as “inactive”.
With `Nc1c(Cl)cc(S(N)(=O)=O)cc1S(N)(=O)=O` the Potency was “inactive”.
With `O=C(Nc1cccnc1)c1noc2c1CCCCC2` the Potency was “inactive”.
In the case of `CC(=O)c1ccc(NC(=O)CCNS(=O)(=O)c2cc(Br)cnc2N)cc1`, the Potency is reported as “inactive”.
In the case of `CC(C)CCN1CCN(Cc2ccc(C(F)(F)F)cc2)CC1CCO` (stereo not drawn), the Potency is reported as “inactive”.
For `CC(=O)Nc1ccc(S(=O)(=O)N2CCN(S(=O)(=O)c3cccs3)CC2)cc1`, the Potency was “inactive”.
`COc1ccc2nc(NC3=NCN(CC4CCCO4)CN3)nc(C)c2c1` (stereo not drawn) was tested, and the Potency was “inactive”.
In the case of `COc1ccccc1Oc1ccc(N2CC(C(=O)OCC(=O)c3ccc(F)cc3)CC2=O)cc1` (stereo not drawn), the Potency is reported as “inactive”.
With `NC(=O)CN1CCCC1c1ccc2c(c1)OCCO2` (stereo not drawn) the Potency was “inactive”.
With `O=S(=O)(c1ccc(-c2ccccc2)cc1)N1CCCC1` the Potency was “inactive”.
For `COc1ccc(O)c(/C=N/N=C/c2cccc([N+](=O)[O-])c2)c1`, the Potency was “inactive”.
`Cc1ccc(-n2c(C)cc(/C=C(\C#N)C(=O)NCC3CCCO3)c2C)cc1` (stereo not drawn) was tested, and the Potency was “inactive”.
For `COC(=O)c1ccc(Nc2ncnc3sccc23)cc1`, the Potency was “inactive”.
For `Cc1ccc(S(=O)(=O)N2CCCCC2)cc1NC(=O)CCNC(=O)c1ccccc1`, the Potency was “inactive”.
For `CC(C)(C)c1ccc(S(=O)(=O)N2CCN(C(=O)c3ccc4c(c3)C(=O)N(Cc3ccncc3)C4=O)CC2)cc1`, the Potency was “inactive”.
With `O=C(Nc1cccc(C(=O)NC2CC2)c1)c1ccc(F)c(S(=O)(=O)N2CCOCC2)c1` the Potency was “inactive”.
In the case of `Cn1c2c(c(=O)n(C)c1=O)C(c1cccc(F)c1)C(C#N)=C(N)O2` (stereo not drawn), the Potency is reported as “inactive”.
`Cc1cccc(C(=O)O)c1[N+](=O)[O-]` was tested, and the Potency was “inactive”.
`OCCNc1nc2ccccc2n1-c1ncnc2sc3c(c12)CCC3` was tested, and the Potency was “inactive”.
